Source: PubChem BioAssay (NCI)
The panel holds about 83,000 compounds, 20% with a hit somewhere; the sample as a whole holds those more often.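 Single-concentration screen, 48 h exposure, 96-well plates. Endpoint: percent growth. Below 10 = active.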 Unmarked numbers belong to inactive results. Active and inactive are the calls of the source.

How the values were obtained:
Assay in all cases: NCI-60 one-dose screen, 48 h (100 = growth as untreated, 0 = no growth, -100 = all killed)
Details in all cases: 10 µM unless noted
[1] = system: DU-145 prostate
[2] = system: K-562 leukemia
[3] = system: MALME-3M melanoma
[4] = system: MDA-MB-231 breast
[5] = system: RXF 393 renal
[6] = system: SF-268 CNS
[7] = system: SF-295 CNS
[8] = system: SF-539 CNS
[9] = system: UACC-257 melanoma
[10] = system: M14 melanoma
[11] = system: HCT-15 colon
[12] = system: HT29 colon
[13] = system: SNB-75 CNS
[14] = system: SNB-19 CNS
[15] = system: U251 CNS
[16] = system: PC-3 prostate
[17] = system: SK-MEL-5 melanoma
[18] = system: UACC-62 melanoma
[19] = system: LOX IMVI melanoma
[20] = system: SK-MEL-28 melanoma

Row | Compound | growth [1] | growth [2] | growth [3] [%] | growth [4] | growth [5] | growth [6] | growth [7] | growth [8] | growth [9] [%] | growth [10] | growth [11] | growth [12] | growth [13] | growth [14] [%] | growth [15] | growth [16] | growth [17] | growth [18] | growth [19] | growth [20] [%]
1 | CCN1C(=O)N(CC)C2Nn3c(s/c(=C\c4ccc(Cl)cc4Cl)c3=O)=NC21 (stereo not given) | 24.2% | 11.4% | 75.6 | 27.3% | 43% | 64.6% | 26.5% | 13.1% | 83.9 | 26% | 22.4% | 79.3% | 42.6% | 48.6 | 26.3% | 33.6% | 24.5% | 41.1% | 42.9% | 45.2
2 | Cc1cc(NCc2cc(Nc3ccnc4cc(Cl)ccc34)ccc2F)nc(Cl)n1 | 60% | 19.8% | 76.8 | 43.5% | 62.9% | 72.2% | 34.2% | 73.3% | 35.7 | 38.7% | 27% | 28.1% | 71.5% | 58.3 | 44.8% | 34.9% | 3.73% (active) | 45.2% | 34.9% | 72.1
3 | COc1ccc(NC(=O)CSc2nnc(-c3cc(-c4ccccc4)nc4ccccc34)n2-c2ccccc2)cc1 | 99.7% | 84.8% | 88.7 | 89.3% | 99% | 90.8% | 97.4% | 100% | 99.2 | 98.1% | 95.4% | 106% | 79.3% | 93.5 | 100% | 73.2% | 90.8% | 73.8% | 97.3% | 95.7
4 | Cc1nn(-c2ccccc2)c(Cl)c1/C=C(/NC(=O)c1ccccc1)c1nc2ccccc2[nH]1 | 117% | 88.4% | 48.9 | 85.5% | 119% | 104% | 92.9% | 110% | 90.1 | 70% | 94.1% | 75.3% | 96.9% | 101 | 92.4% | 78% | 107% | 75% | 96.8% | 83.6
5 | COc1cc(C2CC(=O)Nc3c2c(C)nn3-c2nc3ccccc3[nH]2)c(OC)c2c1OCO2 (stereo not given) | 88.5% | 17.2% | 73.9 | 73.4% | 73.2% | 71% | 36.9% | 78.4% | 85.5 | 52.1% | 40.2% | 95% | 31.1% | 71.4 | 67.8% | 71.3% | 56.9% | 55.5% | 82.1% | 75.8
6 | O=[N+]([O-])c1ccc(-c2cc(-c3ccc(Nc4nc(Nc5ccc(Cl)cc5)nc(Nc5ccc(Cl)cc5)n4)cc3)no2)cc1 | 87.7% | 65.6% | 96.3 | 73.5% | 71.7% | 96.1% | 563% | 95.4% | 105 | 102% | 89.9% | 16.5% | 16.9% | 98.2 | 91.9% | 74.1% | 79.5% | 95.7% | 84.4% | 40.5
7 | COc1ccc(-c2nc3c(c(=O)n2C(C)=O)C(c2ccc(Cl)cc2)c2sc4c(Cl)cccc4c2O3)cc1 (stereo not given) | -5.67% (active) | 2.48% (active) | 39.8 | -41.2% (active) | -27.4% (active) | -9.95% (active) | 1.12% (active) | -51.8% (active) | 12.2 | -36.3% (active) | -29.1% (active) | -49.4% (active) | -12.7% (active) | 12.7 | -34.3% (active) | 1.24% (active) | -23.3% (active) | 5.57% (active) | -49.6% (active) | 23.4
